Laboratory results: PubChem BioAssay (NCATS)
Where “and” joins values, the source holds several entries; their conditions need not be identical. Identical values can stand only once. Results filed as inconclusive are left out. Calls of active or inactive are those of the source. Unless noted, calls follow the shape of the dose curve; as a rule, active = well fitted curve in the direction sought with a large enough effect; inconclusive = small, poorly fitted or top-dose-only effect, or another doubt; inactive = no such curve, though single readings can be large; an effect the other way counts as inactive or inconclusive.

Tests used:
[1] = biological target: Cellular tumor antigen p53 (Homo sapiens) (UniProt P04637); test: Primary qHTS for small molecule compounds that upregulate eGFP-tagged delta133p53alpha (in N-terminal) cells. (AID 2060322); conditions: NCI-H358 eGFP-delta133p53alpha fluorescence, 24 h; activation: active compounds read high;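 also: cells pre-induced with doxycycline then dosed without doxycycline; 0% = DMSO vehicle and 100% = reference activator; nearly all actives have a fitted effect of over 75% in size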
Summary of the method: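 NCI-H358 cells pre-induced 24 h with 10 ng/ml doxycycline for eGFP-delta133p53alpha, plated dox-free and exposed 24 h at 37C to titrated compounds. Fixed, Hoechst-stained; gated GFP peak intensity by laser scanning cytometry, normalized to DMSO (0%) and 57.5 uM 5-azacytidine (100%).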

[2] = biological target: Cellular tumor antigen p53 (Homo sapiens) (UniProt P04637); test: Primary qHTS for small molecule compounds that upregulate eGFP-tagged delta133p53alpha (in C-terminal) cells. (AID 2060324); conditions: NCI-H358 delta133p53alpha-eGFP (C-terminal tag), GFP fluorescence imaging, 24 h; series mostly up to 57.5 µM;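 also: 0% = DMSO wells and 100% = 57.5 µM 5-azacytidine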
Summary of the method: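 Concentration-response screen: compounds titrated onto pre-induced NCI-H358 D133p53a-eGFP cells, incubated one day, fixed with 3.5% PFA. Per-cell GFP peak intensity was gated, then normalized against intraplate controls.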

[3] = biological target: Aldehyde dehydrogenase, mitochondrial (Homo sapiens) (UniProt P05091); test: qHTS for Inhibitors of the Aldehyde Dehydrogenase Family (ALDH2) Validation screens (AID 2061302; active = well fitted inhibition curve with a large enough effect; title and protocol of this record describe different tests;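 also: plate controls were DMSO vehicle for no effect and maximal DPI positive control response for full effect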); conditions: ALDH inhibition qHTS; series mostly up to 42.6 µM
[4] = biological target: Retinaldehyde dehydrogenase 3 (Homo sapiens) (UniProt P47895); test: qHTS for Inhibitors of the Aldehyde Dehydrogenase Family (ALDH1A3) Validation screen (AID 2061312); conditions: ALDH1A3 enzyme inhibition qHTS validation, fluorescence; series mostly up to 84.7 µM; also: % is scaled to controls: 0 for no effect and ±100 for the full control effect; nearly all actives have a fitted effect of over 45% in size

Cellular tumor antigen p53 (Homo sapiens), sequence (P04637 whole entry, looked up): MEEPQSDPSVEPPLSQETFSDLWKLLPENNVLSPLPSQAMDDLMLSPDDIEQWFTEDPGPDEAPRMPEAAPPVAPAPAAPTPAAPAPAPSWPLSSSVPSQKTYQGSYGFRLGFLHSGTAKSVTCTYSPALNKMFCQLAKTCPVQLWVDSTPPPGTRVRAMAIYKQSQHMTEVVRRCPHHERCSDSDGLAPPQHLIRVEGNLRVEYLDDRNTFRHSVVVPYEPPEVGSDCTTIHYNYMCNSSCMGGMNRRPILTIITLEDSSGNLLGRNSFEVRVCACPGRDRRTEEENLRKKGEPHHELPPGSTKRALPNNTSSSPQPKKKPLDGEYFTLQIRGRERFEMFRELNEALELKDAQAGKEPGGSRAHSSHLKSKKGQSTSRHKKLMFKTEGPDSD

CC(C)Cn1c(=O)n(C)c(=O)c2[nH]cnc21
inactive: activation [1] -30.3% | Potency [2] | Potency [3] | Potency [4]

C/C(=C\c1ccc(C(=O)O)cc1)c1ccc2c(c1)C(C)(C)CCC2(C)C
inactive: activation [1] -14.6% | Potency [2] | Potency [3] | Potency [4]

CN1C2CCCC1CC(NC(=O)c1nn(C)c3ccccc13)C2 (stereo not drawn)
inactive: activation [1] -4.74% | Potency [2] | Potency [3] | Potency [4]

O=c1[nH]c2ccccc2c2ccccc12
inactive: activation [1] 11.2% | Potency [2] | Potency [3] | Potency [4]

Brc1cc2c(cc1[C@H]1Nc3ccccc3[C@H]3C=CC[C@H]31)OCO2
inactive: activation [1] -5.37% | Potency [2] | Potency [3] | Potency [4]

O=C(O)C1CN(CCCP(=O)(O)O)CCN1 (stereo not drawn)
inactive: activation [1] -32.5% | Potency [2] | Potency [3] | Potency [4]

CN1CCN(C2Cc3ccccc3Sc3ccc(Cl)cc32)CC1 (stereo not drawn)
inactive: activation [1] -14.1% | Potency [2] | Potency [3] | Potency [4]

CN(C)CC[C@@H](c1ccc(Cl)cc1)c1ccccn1
inactive: activation [1] -9.6% and -8.57% | Potency [2] | Potency [3] | Potency [4]

O=C(c1ccc(OCCCc2cnc[nH]2)cc1)C1CC1
inactive: activation [1] 6.88% | Potency [2] | Potency [3] | Potency [4]

CCCn1c(=O)[nH]c(=O)c2[nH]cnc21
inactive: activation [1] 24.9% | Potency [2] | Potency [3] | Potency [4]

CN=C(N)NCCC[C@H](N)C(=O)O
inactive: activation [1] -4.6% | Potency [2] | Potency [3] | Potency [4]

CC(=O)OCC1=C(C(=O)O)N2C(=O)[C@@H](NC(=O)Cc3cccs3)[C@H]2SC1
inactive: activation [1] 27.7% and 1.09% | Potency [2] | Potency [3] | Potency [4]

C[N+]1(C)C2CC(OC(=O)[C@H](CO)c3ccccc3)CC1C1OC12 (stereo partly drawn)
inactive: activation [1] 4.68% and -6.58% | Potency [2] | Potency [3] | Potency [4]

NC[C@@H]1O[C@H](c2ccccc2)Cc2c1ccc(O)c2O
inactive: activation [1] 5.43% | Potency [2] | Potency [3] | Potency [4]

CCCOc1ccccc1-c1nc2n[nH]nc2c(=O)[nH]1
inactive: activation [1] -19.5% | Potency [2] | Potency [3] | Potency [4]

O=[N+]([O-])c1cccc2cn[nH]c12
inactive: activation [1] -32.7% | Potency [2] | Potency [3] | Potency [4]

CCN(c1nc(N)c(C(=O)N=C(N)N)nc1Cl)C(C)C
inactive: activation [1] -41.7% | Potency [2] | Potency [3] | Potency [4]

CCOC(=O)N1CCC(=C2c3ccc(Cl)cc3CCc3cccnc32)CC1
inactive: activation [1] 20.9% and 5.49% | Potency [2] | Potency [3] | Potency [4]

Fc1ccc(CN(C2=NCCN2)c2c(Cl)cccc2Cl)cc1
inactive: activation [1] -28.1% | Potency [2] | Potency [3] | Potency [4]

Nc1ccn([C@H]2CC[C@@H](CO)O2)c(=O)n1
inactive: activation [1] 32.8% and -1.67% and -29% | Potency [2] | Potency [3] | Potency [4]

CC(C)C[C@H](NC(=O)[C@H](O)[C@H](N)Cc1ccccc1)C(=O)O
inactive: activation [1] 3.56% | Potency [2] | Potency [3] | Potency [4]

Nc1nc2c(nc(Br)n2C2OC3COP(=O)(O)O[C@@H]3C2O)c(=O)[nH]1 (stereo partly drawn)
inactive: activation [1] 29.4% | Potency [2] | Potency [3] | Potency [4]

O=c1[nH]c2cc([N+](=O)[O-])c([N+](=O)[O-])cc2[nH]c1=O
inactive: activation [1] 41.5% | Potency [2] | Potency [3] | Potency [4]

CCCCCCCCCCC(C)(C)C(=O)Nc1c(OC)cc(OC)cc1OC
inactive: activation [1] -40.6% | Potency [2] | Potency [3] | Potency [4]

CCCCCCCC/C=C\CCCCCCCC(=O)NCCO
inactive: activation [1] -9.12% | Potency [2] | Potency [3] | Potency [4]

CC#CCOC(=O)c1c(C)nc2sc3c(c2c1N)CCC(O)C3 (stereo not drawn)
inactive: activation [1] -13.8% | Potency [2] | Potency [3] | Potency [4]

COc1cc2nc(N3CCN(C(=O)C4COc5ccccc5O4)CC3)nc(N)c2cc1OC (stereo not drawn)
inactive: activation [1] 6.69% and -16.6% and -33.1% | Potency [2] | Potency [3] | Potency [4]

COCCc1ccc(OCC(O)CNC(C)C)cc1 (stereo not drawn)
inactive: activation [1] 4.18% and 10.1% | Potency [2] | Potency [3] | Potency [4]

CC1=C(C(=O)O)N2C(=O)[C@@H](NC(=O)C(N)c3ccccc3)[C@H]2SC1 (stereo partly drawn)
inactive: activation [1] 15.6% and -22.6% | Potency [2] | Potency [3] | Potency [4]

CC1(C)CCC(NC(=O)[C@@H](N)CCC(=O)O)CC1
inactive: activation [1] -8.15% | Potency [2] | Potency [3] | Potency [4]

C(=C\c1ccccc1)/CN1CCN(C(c2ccccc2)c2ccccc2)CC1
inactive: activation [1] -1.67% and -21% | Potency [2] | Potency [3] | Potency [4]

CC[N+](CC)(CC)CC(=O)Nc1c(C)cccc1C
inactive: activation [1] -4.9% | Potency [2] | Potency [3] | Potency [4]
